Most compounds without a hit are left out; they make up all but 3.3% or so of the library.
PfGluPho inh: PfG6PD (Plasmodium falciparum) enzyme inhibition. 350,000 tested, 0.78% active. AID 504690. inhibition, % at 20 µM. PfGluPho enzyme, NADPH resazurin-diaphorase fluorescence;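 active means inhibition reaching at least a set limit at 20 µM in the primary screen, cut at about 59% in these data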;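 further: 0% = DMSO wells with substrate and 100% = DMSO wells lacking glucose-6-phosphate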
MBD2 inh: blocks human MBD2 binding to methylated DNA | Q9UBB5 | TR-FRET, MBD2 binding to methylated oligonucleotide | inhibition, % at 4.4 µM | 370,000 tested, 0.31% active | AID 686964; in the data active means inhibition above about 13%
Target sequence (Q9UBB5 whole entry, looked up): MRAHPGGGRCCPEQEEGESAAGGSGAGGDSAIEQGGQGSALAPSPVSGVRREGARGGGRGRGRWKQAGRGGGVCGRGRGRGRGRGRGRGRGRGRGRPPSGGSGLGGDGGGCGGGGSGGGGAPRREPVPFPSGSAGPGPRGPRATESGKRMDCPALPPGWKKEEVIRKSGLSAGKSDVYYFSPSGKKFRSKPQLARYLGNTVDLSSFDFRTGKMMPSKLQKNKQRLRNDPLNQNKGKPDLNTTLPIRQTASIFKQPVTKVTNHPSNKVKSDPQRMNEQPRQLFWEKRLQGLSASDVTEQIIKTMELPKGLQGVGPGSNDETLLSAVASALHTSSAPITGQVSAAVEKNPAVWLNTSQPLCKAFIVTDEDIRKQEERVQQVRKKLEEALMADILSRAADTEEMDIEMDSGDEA
UHRF1 binding: UHRF1 methyl-DNA binding inhibition | UHRF1 binding to methylated oligo, TR-FRET | inhibition, % at 4.4 µM | 370,000 tested, 0.75% active; in the data active means inhibition above about 21%;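 further: UHRF1 SRA domain binding a hemimethylated CpG hairpin DNA probe; 0% = median of test compound wells and 100% = reference inhibitor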
M18AAP inhibitor: blocks P. falciparum M18 aspartyl aminopeptidase | inhibition, % at 7.35 µM | 290,000 tested, 1.2% active | recombinant PfM18AAP, H-Glu-NHMec fluorogenic cleavage;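 active means inhibition above the campaign mean inhibition over all tested compounds plus 3 SD, cut at about 28% in these data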;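 further: 0% = plate median of test compound wells and 100% = 2 mM ZnCl2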
PRMT1 FP inh: PRMT1 (human) inhibition, primary screen | recombinant PRMT1, activity-based probe fluorescence polarization | 370,000 tested, 1.3% active | inhibition, % at 2.79 µM | Q99873;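 active means inhibition above about 21% made by adding two undisclosed values, limit read from the data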
The depositor's hits bear a star; nt = no result given.

SMILES | PfGluPho inh | MBD2 inh | UHRF1 binding | M18AAP inhibitor | PRMT1 FP inh
O=S(=O)(c1ccccc1)N1CCC(O)(CN2CCN(c3ccccc3)CC2)CC1 | 0.1 | 1.2 | 0.2 | 4.2 | 0.6
COc1cccc(C(CC2=CCCCC2)NC(=O)C(F)(F)F)c1 (stereo not drawn) | nt | 2.6 | -1.5 | nt | -1.2
CC(=O)N1CCN(C(=O)CN2C(=O)CC(C)(C)S(=O)(=O)c3ccccc32)CC1 | nt | 2.1 | 6.2 | nt | 7.1
CCOC(=O)N1CCN(C2=C(NS(=O)(=O)c3ccc(C)cc3)C(=O)c3ccccc3C2=O)CC1 | -3.1 | -16.6 | -6.2 | 31.1* | 2.4
C#CCNC(=O)C[C@@H]1C(=O)N(CC=C)C2=CCCCC[C@]21C(=O)OC | nt | -0.9 | -0.1 | nt | -2.1
CCC(C(=O)n1cccc1C#N)c1ccccc1C (stereo not drawn) | 5.2 | -0.5 | -0.6 | nt | 0.1
CCCC(C)c1nnc(NC(=O)CCS(=O)(=O)c2ccccc2)s1 (stereo not drawn) | 74.6* | -2.3 | 0.2 | 26.9 | 18.4
CCCN=C1N(CC)C[C@@H]2[C@@H]3C(=O)N(C)C(=O)[C@@H]3[C@](Cc3ccccc3)(C(=O)OC)N12 | 2.1 | 1.5 | -1.5 | nt | -0.6
O=c1ccn(C2CC(O)C(COC(c3ccccc3)(c3ccccc3)c3ccccc3)O2)c(=O)[nH]1 (stereo not drawn) | nt | 1.0 | -2.8 | nt | 3.7
O=C1CC(N2CCN(C3CC(=O)N(CCc4ccccc4)C3=O)CC2)C(=O)N1CCc1ccccc1 (stereo not drawn) | -9.0 | -5.1 | -1.0 | -13.0 | 2.3
O=C(CCCN1C(=O)/C(=C/c2ccccc2Cl)SC1=S)NCCCN1CCOCC1 | -12.3 | 4.6 | -1.6 | 0.1 | 24.2*
COc1ccccc1-n1c(SCC(=O)O)nc2c(sc(=S)n2-c2ccccc2C)c1=O | 30.9 | 1.5 | 8.4 | 1.4 | -0.1
CC(C)=CCc1c(O)cc2c(c1O)C(=O)CC(c1ccccc1)O2 (stereo not drawn) | 0.5 | 2.6 | 2.5 | nt | -6.6
CC(=O)Nc1c(Cl)cc2c(c1Cl)Cc1cc(C#N)ccc1-2 | 21.9 | -6.0 | -0.9 | nt | -1.3
COC(=O)C=C1CCC2C3CC(F)C4(O)CC(=O)CCC4(C)C3C(=O)CC12C (stereo not drawn) | 0.2 | 4.6 | 19.4 | nt | -4.0
O=C(/C=C(\c1ccccc1)n1cncn1)c1ccccc1 | -2.4 | 0.6 | 2.7 | 22.9 | -1.3
CC1CN(C(=O)c2ccccc2)CCC1=NO (stereo not drawn) | nt | -3.5 | -1.4 | nt | -2.6
COC(=O)Nc1cc(C(=O)c2ccc(Cl)cc2Cl)c[nH]1 | 4.1 | -3.1 | -0.6 | 0.5 | 23.6*
CC(C)NC(=S)Nc1ccc2cn[nH]c2c1 | -2.8 | 8.2 | 22.7* | 7.1 | -0.8
COCCN(C(=O)c1ccc2ccccc2c1)c1c(N)n(Cc2ccccc2)c(=O)[nH]c1=O | -16.5 | 5.6 | 3.8 | 3.6 | 0.7
CN(CC(=O)Nc1c(Cl)cccc1Cl)C(=O)c1cccc(-n2cccc2)c1 | 6.0 | 7.4 | 22.8* | nt | 0.9
Cc1cccc(Nc2ccc([N+](=O)[O-])cc2C(=O)O)c1 | 11.6 | 5.2 | 23.1* | 1.4 | -0.3
O=C1CC(Sc2cccs2)C(=O)N1c1ccccc1 (stereo not drawn) | 10.2 | 0.6 | -0.2 | -47.5 | 48.8*
COc1ccc(/C=C(/NC(=O)c2ccco2)C(=O)N2CCOCC2)cc1 | -9.0 | -0.3 | 2.2 | 4.6 | -2.6
O=C(COc1ccc(Nc2ccccc2)cc1)OCC(=O)N1CCCCC1 | 21.2 | -5.0 | -1.4 | 28.7* | -0.6
SMILES | PfGluPho inh | MBD2 inh | UHRF1 binding | M18AAP inhibitor | PRMT1 FP inh
O=S(=O)(Nc1ccc(Cl)cc1NS(=O)(=O)c1ccccc1)c1ccccc1 | 5.4 | -6.7 | -0.6 | nt | 2.3
Cc1cccc(NC(=S)NNC(=O)c2ccc(O)cc2O)c1C | -31.7 | 0.4 | 0.6 | 29.1* | 3.8
Cn1c(=O)[nH]c(=O)c2[nH]c(NCCCN3CCOCC3)nc21 | -1.1 | 4.7 | 23.0* | 11.7 | 0.3
Oc1ccccc1/C=N/n1c(COc2ccccc2)n[nH]c1=S | 7.8 | 5.6 | 3.5 | 28.4* | 8.0
C=CCSC1=C(C#N)C(c2ccccc2OC)CC(=O)N1 (stereo not drawn) | -18.3 | -6.0 | 1.0 | -7.0 | 16.8
CCOc1ccc(NC(=O)CN(C)C(=O)c2ccccc2Cc2ccccc2)cc1OCC | 8.9 | 4.8 | 21.0* | nt | 4.1
Cc1ccc(S(=O)(=O)N(C(=O)c2ccncc2)c2ccc(OC(=O)c3ccncc3)c3ccccc23)c(C)c1 | 73.2* | nt | nt | 11.5 | nt
CCS(=O)(=O)N1Cc2ccccc2CC1C(=O)Nc1cccc(C)c1 (stereo not drawn) | -4.5 | 3.6 | 49.9* | 3.9 | 0.4
Cc1ccc(CCNC(=O)CCS(=O)(=O)c2ccc(Br)cc2)cc1 | -1.4 | 8.2 | 23.9* | -3.4 | -1.7

Assay outcomes as filed in PubChem BioAssay.
